Results on 27 compounds are retold here after PubChem BioAssay (NCI).

Holding throughout (experiment): NCI-60 one-dose screen, 48 h (100 = growth as untreated, 0 = no growth, -100 = all killed)
For experiment [1], the system named is DU-145 prostate. The settings on record: 10 µM unless noted.
The subject of experiment [2] is K-562 leukemia. The settings on record: 10 µM unless noted.
The subject of experiment [3] is MALME-3M melanoma. Particulars: 10 µM unless noted.
In experiment [4] the test system is MDA-MB-231 breast. The settings on record: 10 µM unless noted.
Experiment [5] has as its system RXF 393 renal. The settings on record: 10 µM unless noted.
The test system of experiment [6] is SF-268 CNS. The settings on record: 10 µM unless noted.
Experiment [7] has as its system SF-295 CNS. Particulars: 10 µM unless noted.
Experiment [8] relates to SF-539 CNS. The settings on record: 10 µM unless noted.
The subject of experiment [9] is UACC-257 melanoma. Particulars: 10 µM.
Experiment [10] deals with M14 melanoma. Particulars: 10 µM unless noted.

This is part of a sample that, as a whole, favours compounds with a hit. Of some 83,000 tested, about 20% had one in any assay.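 For each line, cells grew in 96-well plates with the test compound present at a single concentration for 48 hours.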 Values without a mark were called inactive. The source made the active and inactive calls. The calls were made as follows: active = growth percent below 10; inactive = the rest.

With `Cc1cccc(NC(=O)c2sc3nc4c(cc3c2N)CCC4)c1C`, the growth was 10.6% in [1]; 13.8% in experiment [2]; 45.5% in [3]; 30.6% in [4]; -4.81% (active) in [5]; 35.1% in experiment [6]. Moreover, the growth in experiment [7] was 4.77% (active); in experiment [8] it was 1.33% (active); in experiment [9], 54.8%; in experiment [10] it was 19.1%.

As for `O=C1c2ccccc2C(=O)c2c(N=Nc3sc(=O)[nH]c3S)cccc21`, the growth was 103% in [1]; 78.5% in [2]; 93.3% in [3]; 97.1% in [4]; 115% in [5]; 97.3% in [6]. The growth in experiment [7] was 97.2%; in experiment [8] it was 107%; in [9] it was 88.5%; in [10], 96.2%.

On to `COc1cc2nc(N3CCC[C@@H](NC4=CC(=O)c5ccccc5C4=O)C3)nc(N)c2cc1OC`, for which the growth was -53.8% (active) in [1]; -47.1% (active) in experiment [2]; 94.8% in experiment [3]; -71.2% (active) in experiment [4]; -76.3% (active) in experiment [5]; -47.4% (active) in [6]. In addition, the growth in [7] is -89% (active); in experiment [8] it was -99.9% (active); in experiment [9], 95.3%; in experiment [10] it was 96.3%.

As for `CCCCCCCCCCCCNC(=S)N/N=C/c1ccc(Cl)c(Cl)c1`, the growth in experiment [1] was 116%; in experiment [2], 97.2%; in experiment [3], 113%; in [4], 104%; in experiment [5] it was 108%; in [6] it was 118%. Besides, the growth was 98.3% in experiment [7], 94.2% in experiment [8], 107% in [9] and 105% in [10].

With `COC(=O)c1cc(-c2cccs2)c(C#N)c(N)c1C#N`, the growth is 109% in experiment [1]; 104% in experiment [2]; 116% in [3]; 94.3% in [4]; 108% in experiment [5]; 99.5% in experiment [6]. Moreover, the growth in [7] was 103%; in experiment [8] it was 101%; in [9], 100%; in experiment [10], 110%.

Consider `CCn1cc(C(=O)O)c(=O)c2cc(F)c(N3CCN(S(=O)(=O)c4c(C)cc(C)cc4C)CC3)cc21`, for which the growth in experiment [1] was 99.5%; in experiment [2], 79.9%; in [3], 90.3%; in experiment [4], 83.7%; in experiment [5], 88.9%; in [6], 83.7%. The growth in [7] was 48.4%; in experiment [8] it was 79.9%; in [9], 106%; in [10], 75.6%.

For the compound `CN(C)c1ccc(-c2ccc(-c3ccc(C(=N)N)cn3)o2)cc1`, the growth is -65.2% (active) in [1]; -46.7% (active) in experiment [2]; -75.5% (active) in experiment [3]; -84.4% (active) in [4]; -81% (active) in experiment [5]; -49.2% (active) in experiment [6]. The growth in [7] is -69.7% (active); in experiment [8] it was -87.4% (active); in experiment [9], -83.8% (active); in [10] it was -74.4% (active).

As to `O=S(=O)(c1ccccc1)n1ccc(-c2ccc3c(c2)CCO3)n1`, the growth is 95% in experiment [1]; 56.1% in experiment [2]; 94% in experiment [3]; 82.9% in experiment [4]; 82.9% in [5]; 92.7% in experiment [6]. In addition, the growth was 83.3% in [7], 86.7% in experiment [8], 79.9% in experiment [9] and 101% in experiment [10].

On to `COc1ccc(-c2cn[nH]c2-c2cc(OC)c3c(c2)OCCO3)cc1`, for which the growth in experiment [1] was 9.03% (active); in experiment [2] it was 9.59% (active); in experiment [3] it was 97.9%; in [4] it was 17.1%; in [5], -14% (active); in [6], 25.1%. Besides, the growth is 28.7% in experiment [7], -34.3% (active) in experiment [8], 75% in [9] and 10.6% in experiment [10].

For `Oc1ccc(Cl)cc1-c1cc(-c2ccc(Cl)cc2)n[nH]1`, the growth in [1] was 78.1%; in experiment [2], 39.9%; in [3], 61.3%; in [4], 37.5%; in experiment [5] it was 72.9%; in experiment [6], 66.7%. Besides, the growth in [7] is 95.3%; in experiment [8], 91.9%; in experiment [9] it was 88.1%; in experiment [10], 76.7%.

`O=c1c2cccc3c(Nc4ccc(F)cc4)ccc(c32)c2nc3ccccc3n12`: the growth in [1] was 95.5%; in experiment [2], 89.5%; in experiment [3], 94.1%; in experiment [4], 70.9%; in experiment [5], 98%; in [6], 95.3%. In addition, the growth is 109% in experiment [7], 83.8% in [8], 86.2% in experiment [9] and 96.7% in experiment [10].

Consider `COc1ccc(S(=O)(=O)Nc2cc(/C=C\c3cc(OC)c(OC)c(OC)c3)cc(OC)c2OC)cc1OC`, for which the growth in experiment [1] is 13.9%; in experiment [2], 15.8%; in experiment [3], 84.1%; in [4] it was 32.3%; in experiment [5], -8.93% (active); in experiment [6], 38.4%. For the same compound, the growth was 8.39% (active) in experiment [7], -18.6% (active) in experiment [8], 72% in [9] and 2.52% (active) in [10].

Take `NC(CC(N)C(=O)O)C(=O)O` (stereo not given): the growth was 115% in experiment [1]; 91.8% in experiment [2]; 104% in experiment [3]; 103% in experiment [4]; 89.6% in experiment [5]; 109% in [6]. Moreover, the growth in experiment [7] was 101%; in experiment [8], 97.9%; in experiment [9] it was 95.2%; in experiment [10], 104%.

`COc1ccc(C2SCC(=O)N2NC(=O)c2ccc(NC(=O)c3ccccn3)cc2)cc1OC` (stereo not given): the growth is 105% in experiment [1]; 95.9% in experiment [2]; 105% in experiment [3]; 102% in experiment [4]; 103% in [5]; 96.5% in [6]. Further, the growth in [7] was 101%; in experiment [8], 98.8%; in experiment [9], 92.2%; in experiment [10] it was 102%.

Take `CCn1cc(C(=O)O)c(=O)c2cc(F)c(N3CCN(S(=O)(=O)c4cccc5ccccc45)CC3)cc21`: the growth in experiment [1] was 18.9%; in experiment [2], 15.4%; in experiment [3], -16% (active); in experiment [4], 23.9%; in [5], 29%; in [6], 16.4%. For the same compound, the growth is 7.68% (active) in experiment [7], 17.4% in [8], 14% in experiment [9] and 17.9% in experiment [10].

On to `CCNCc1ccncc1`, for which the growth in experiment [1] was 108%; in experiment [2] it was 94.5%; in experiment [3] it was 101%; in experiment [4] it was 114%; in experiment [5], 112%; in experiment [6] it was 106%. Further, the growth was 102% in [7], 103% in [8], 96.3% in [9] and 94.5% in [10].

`COC12CC(=O)C(C(C)=O)=C(O)C1(C)c1c(O)c(C)c(O)c(C(C)=O)c1O2` (stereo not given): the growth was 90.2% in [1]; 70.4% in experiment [2]; 90.7% in experiment [3]; 92.7% in experiment [4]; 90.3% in [5]; 78.4% in experiment [6]. The growth in experiment [7] was 13.3%; in experiment [8] it was 78.5%; in [9], 90.7%; in experiment [10] it was 66.7%.

As to `CCC(C)NCC(=O)O` (stereo not given), the growth was 115% in [1]; 96.3% in experiment [2]; 105% in experiment [3]; 111% in [4]; 103% in experiment [5]; 107% in experiment [6]. For the same compound, the growth in experiment [7] was 92.4%; in experiment [8] it was 92.7%; in [9], 112%; in [10] it was 99.3%.

Consider `COc1ccc(-c2nc3sccn3c2-c2ccnc(NCCNS(=O)(=O)c3ccc(C(F)(F)F)cc3)n2)cc1`, for which the growth in experiment [1] was 15.8%; in experiment [2], 6.19% (active); in [3], 8.25% (active); in experiment [4], 16%; in [5], 18.5%; in experiment [6] it was 0.178% (active). Further, the growth was -28.5% (active) in experiment [7], 0.637% (active) in experiment [8], 13.3% in experiment [9] and 10.1% in [10].

For the compound `CCOC(=O)C1=C(C)NC(=O)NC1c1ccc(OCC(=O)N/N=C/c2ccc(Cl)cc2)cc1` (stereo not given), the growth was 106% in experiment [1]; 94.9% in experiment [2]; 101% in [3]; 98.7% in [4]; 95.6% in experiment [5]; 95.1% in experiment [6]. Moreover, the growth in experiment [7] was 99.5%; in [8] it was 91.3%; in experiment [9] it was 68.7%; in experiment [10], 94.6%.

For the compound `CCn1c(=O)c2c(=O)c3c4c(oc3oc2c2ccccc21)C(=O)c1ccccc1C4=O`, the growth was 92.4% in [1]; 28.6% in experiment [2]; 113% in experiment [3]; 6.33% (active) in experiment [4]; 106% in experiment [5]; 84.3% in experiment [6]. Moreover, the growth is 95.1% in experiment [7], 89.9% in experiment [8], 90.6% in experiment [9] and 89.8% in experiment [10].

In the case of `O=S(=O)(O)CCl`, the growth in experiment [1] was 109%; in [2], 94.6%; in experiment [3], 102%; in experiment [4], 108%; in [5], 107%; in experiment [6], 100%. The growth in experiment [7] is 102%; in experiment [8] it was 101%; in experiment [9], 98.5%; in experiment [10], 97.1%.

Regarding `O=C(CN1CCN(c2cc3c(cc2F)c(=O)c(C(=O)O)cn3C2CC2)CC1)Nc1ccc(C(=O)/C=C/c2ccccc2)cc1`, the growth is 43.1% in experiment [1]; 14.2% in [2]; 51% in experiment [3]; 55.1% in experiment [4]; 41.7% in experiment [5]; 37% in experiment [6]. In addition, the growth was 15.2% in experiment [7], 26.2% in experiment [8], 61.1% in experiment [9] and 31.8% in experiment [10].

With `CCN(C(=O)c1cc2ccccc2[nH]1)[C@H]1CCC[C@@H](NCc2ccc(OC)cc2)C1`, the growth in experiment [1] was 95.6%; in experiment [2], 76.6%; in [3] it was 92.3%; in experiment [4], 90.4%; in experiment [5], 86%; in [6], 89.8%. Further, the growth is 99.2% in experiment [7], 104% in experiment [8], 112% in experiment [9] and 98.2% in [10].

Turning to `COc1ccc(OC)c(-c2ccc(-c3ccccc3N)c3[nH]c4ccccc4c23)c1`, the growth is 89.6% in experiment [1]; 76.2% in experiment [2]; 85% in experiment [3]; 74.1% in experiment [4]; 98.2% in [5]; 79.1% in experiment [6]. Besides, the growth was 99.4% in experiment [7], 93.2% in [8], 85% in [9] and 84.6% in [10].

For the compound `O=C(NCCCN1CCN(CCCNC(=O)C2CCCCC2)CC1)C1CCCCC1`, the growth in [1] is 110%; in experiment [2], 92.7%; in [3], 94%; in experiment [4], 108%; in experiment [5] it was 119%; in experiment [6], 104%. The growth in experiment [7] is 84.5%; in experiment [8] it was 96.7%; in [9], 97.1%; in [10], 98.6%.

Turning to `C=C1C(=O)O[C@H]2[C@H](O)[C@@H](C)CCC/C(C)=C/CC[C@@]3(C)O[C@@H]3C[C@@H]12`, the growth in [1] is 99.4%; in [2], 79.2%; in [3], 72%; in experiment [4] it was 77.9%; in experiment [5], 53.1%; in experiment [6], 96.1%. In addition, the growth in experiment [7] was 89.4%; in experiment [8], 84.2%; in experiment [9], 56.9%; in experiment [10], 92.8%.
